Hit rate of the full screen: of about 96,000 compounds, about 20,000 (21%) were called active. These entries were drawn from the full list. Unmarked numbers belong to inactive results.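 The calls were made as follows: active = CYP2C19 inhibition above a set limit at 5 µM in the primary screen (cut at about 50% in these data); inactive = the rest.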

Chain of Cytochrome P450 2C19 (Homo sapiens) (P33261 whole entry, looked up): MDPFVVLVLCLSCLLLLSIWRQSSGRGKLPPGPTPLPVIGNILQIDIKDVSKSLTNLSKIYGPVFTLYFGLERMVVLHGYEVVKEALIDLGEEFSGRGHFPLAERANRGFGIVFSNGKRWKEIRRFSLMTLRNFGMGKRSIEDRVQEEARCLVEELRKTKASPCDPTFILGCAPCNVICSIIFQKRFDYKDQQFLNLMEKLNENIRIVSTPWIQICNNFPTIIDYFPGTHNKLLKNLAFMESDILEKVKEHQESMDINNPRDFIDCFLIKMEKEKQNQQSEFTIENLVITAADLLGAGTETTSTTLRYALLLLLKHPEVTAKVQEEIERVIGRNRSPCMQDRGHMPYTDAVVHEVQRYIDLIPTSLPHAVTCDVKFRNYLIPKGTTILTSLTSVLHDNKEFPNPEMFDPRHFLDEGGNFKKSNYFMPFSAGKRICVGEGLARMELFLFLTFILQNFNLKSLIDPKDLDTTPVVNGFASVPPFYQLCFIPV

This assay has as its target Cytochrome P450 2C19 (Homo sapiens) (UniProt P33261). The experiment in a line: blockers of cytochrome P450 2C19 activity – biochemical, luminescence, ADME assay, primary screen (AID 778).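 Also: plate controls were negative control wells for no effect and 2.5 mM tranylcypromine positive control for full effect.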 Conditions: CYP2C19 Supersomes, luciferin-H EGE luminescence, 30 min; at 5 µM; active compounds read high.
The term inhibition denotes the relative decrease from the control value, in per cent. Consider `COc1ccc(-c2nnc(SC(C)C#N)o2)cc1` (configuration not stated), for which the inhibition is 10.9%.
Regarding `O=C(NC1(C(F)(F)F)NC(=O)N(Cc2cccnc2)C1=O)c1ccccc1Cl` (configuration not stated), the inhibition is 39.8%.
Take `COCCNC(=O)C(c1ccc(C)o1)N(Cc1cccs1)C(=O)c1snc(C(N)=O)c1N` (configuration not stated): the inhibition is 2.1%.
In the case of `CC(C)(C)OC(=O)c1c(N)n(CCCN2CCCC2=O)c2nc3ccccc3nc12`, the inhibition was -3.9%.
For `CCOC(=O)CNC(=O)CN1C(=O)CCSc2ccccc21` the value was 44.3%; for `Cc1ccc(N2CCN(S(=O)(=O)N(C)C)CC2)cc1Cl`, 59.1% (active).
Next, `O=C(O)c1cccnc1NC1CCCC1`: 6.9%.
For `COc1ncnc2c1N=C1CC(C)(C)CC(N)=C1S2` the value was 4.5%.
Consider `O=C(c1cn(-c2ccccc2)nc1-c1cccnc1)N1CCCCC1`, for which the inhibition is 40.6%.
Next, `COCCNc1nc(-n2nc(C)cc2C)nc2sc3c(c12)CCCC3`: -16.1%; `COc1ccccc1-n1nnnc1S(=O)(=O)Cc1ccc(Cl)cc1`: 58.4% (active).
Next, `CC(C)(C)NC(=O)C(c1ccncc1)N(C(=O)CNC(=O)c1ccco1)c1ccc2c(c1)OCO2` (configuration not stated): 25.7%; `O=c1[nH][nH]c(=O)c2cc(N3CCCC3)ccc12`: 0.9%.
For the molecule `COc1ccc2ccccc2c1CNCc1ccccn1`, the inhibition is 15.9%.
For `O=S(=O)(c1ccccc1)N(CC(O)CN1CCCCC1)c1ccccc1` (configuration not stated), the inhibition was 17.7%.
Next, `CCOc1ccccc1C1CC(c2ccccc2)Nc2nc(N)nn21` (configuration not stated): 44.9%; `O=c1nc(N2CCOCC2)nc2n1CCO2`: 1.1%.
As to `COc1ccc(C2=Nc3cc(C)ccc3OC2)cc1`, the inhibition was 13%.
As to `CCn1c(O)c(N=NC2=NC(=O)CS2)c2cc(C)ccc21`, the inhibition was 14.8%.
With `COc1ccc(Oc2c(Cl)cnn(-c3ccccc3)c2=O)cc1`, the inhibition is 29.7%.
Next, `CC(=O)Nc1cccc(NC(=O)c2c(-c3ccccc3)noc2C)c1`: 67.3% (active); `CC(N)C12CC3CC(CC(O)(C3)C1)C2` (configuration not stated): 6.1%; `CCC(C)c1ccc(O)c(/C=N/O)c1` (configuration not stated): -21.8%.
For the molecule `COC(=O)CN(C(=S)Nc1ccc(Cl)cc1)C1CC(=O)N(c2ccc(OC)cc2)C1=O` (configuration not stated), the inhibition was 69.3% (active).
Next, `Cc1ccc(NC(=O)C2CC(c3ccc(F)cc3)=NO2)cc1` (configuration not stated): 28.2%.
For `Cn1c(C(=O)NCCCN2CCCCC2)cc2sccc21` the value was 5.3%.
For `CCN1C(=O)/C(=C2\SC(N3CCCCC3)=NC2=O)c2ccccc21`, the inhibition is 19.9%.

These data come from PubChem BioAssay AID778 (Sanford-Burnham Center for Chemical Genomics, 2007).
